The panel holds about 83,000 compounds, 20% with a hit somewhere; the sample as a whole holds those more often.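 How to read the values: 0–100, growth inhibition (40 = 60% inhibited); 0, no net growth; -100 to 0, cell death (-40 = 40% of starting cells died; -100 = all dead).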 Activity calls are given as the source filed them. The calls were made as follows: active = growth percent below 10; inactive = the rest.
How the values were obtained:
Assay in all cases: NCI-60 one-dose screen, 48 h (100 = growth as untreated, 0 = no growth, -100 = all killed)
Conditions in all cases: 10 µM unless noted
DU-145 prostate = system: DU-145 prostate
K-562 leukemia = system: K-562 leukemia
MALME-3M melanoma = system: MALME-3M melanoma
MDA-MB-231 breast = system: MDA-MB-231 breast
RXF 393 renal = system: RXF 393 renal
SF-268 CNS = system: SF-268 CNS
SF-295 CNS = system: SF-295 CNS
SF-539 CNS = system: SF-539 CNS
UACC-257 melanoma = system: UACC-257 melanoma
M14 melanoma = system: M14 melanoma

Compound	growth (DU-145 prostate)	growth (K-562 leukemia)	growth (MALME-3M melanoma)	growth (MDA-MB-231 breast)	growth (RXF 393 renal)	growth (SF-268 CNS)	growth (SF-295 CNS)	growth (SF-539 CNS)	growth (UACC-257 melanoma)	growth (M14 melanoma)
Nc1c(C(=O)Nc2ccccc2Cl)sc2nc3c(cc12)CN(Cc1ccccc1)CC3	94% (inactive)	99% (inactive)	75.5% (inactive)	105% (inactive)	110% (inactive)	81.5% (inactive)	100% (inactive)	102% (inactive)	128% (inactive)	107% (inactive)
CCOC(=O)c1c(C)nc2c(c1N)/C(=C/c1ccccn1)C(=O)N2Cc1ccccc1	12.6% (inactive)	-16% (active)	31.4% (inactive)	14.1% (inactive)	-76.4% (active)	16.7% (inactive)	65.6% (inactive)	11.1% (inactive)	35.1% (inactive)	0.865% (active)
COc1ccc(NC(=O)c2ccc(Nc3ncnc4[nH]c(C)c(C)c34)cc2)cc1	107% (inactive)	105% (inactive)	114% (inactive)	104% (inactive)	105% (inactive)	91.4% (inactive)	96.6% (inactive)	97.5% (inactive)	101% (inactive)	110% (inactive)
CC1(C)[C@@H](O)CC[C@]2(C)[C@H]3CC[C@@H]4[C@H]5[C@H](c6cn(-c7ccccc7)nn6)CC[C@]5(CO)CC[C@@]4(C)[C@]3(C)CC[C@@H]12	95.4% (inactive)	79.2% (inactive)	104% (inactive)	84.3% (inactive)	65.3% (inactive)	76.7% (inactive)	86.5% (inactive)	92.6% (inactive)	83.6% (inactive)	90.5% (inactive)
COc1ccc(-c2[nH]c3ccc(OC)cc3c2C=C(C#N)C#N)cc1	12.5% (inactive)	4.8% (active)	60% (inactive)	53.7% (inactive)	34.4% (inactive)	52.7% (inactive)	-47.1% (active)	23.2% (inactive)	60.2% (inactive)	-13.3% (active)
COc1cc(/C=C/CO)cc(OC)c1O[C@@H]1O[C@H](CO)[C@@H](O)[C@H](O)[C@H]1O	110% (inactive)	96.6% (inactive)	102% (inactive)	90.2% (inactive)	100% (inactive)	102% (inactive)	98.7% (inactive)	105% (inactive)	96.3% (inactive)	104% (inactive)
COc1ccc2[nH]c3nc4cnccc4cc3c2c1	101% (inactive)	111% (inactive)	108% (inactive)	109% (inactive)	123% (inactive)	106% (inactive)	114% (inactive)	102% (inactive)	122% (inactive)	102% (inactive)
COc1cc(C2=N/C(=C\c3cc4ccccc4nc3Oc3ccccc3)C(=O)N2C(=N)N)cc(OC)c1OC	80.4% (inactive)	82.3% (inactive)	57.8% (inactive)	42.4% (inactive)	42% (inactive)	30.7% (inactive)	55.1% (inactive)	33.4% (inactive)	76.4% (inactive)	74.2% (inactive)
COc1cc(/C=C/C(=O)/C=C/c2cc3ccc(Cl)cc3n(Cc3ccccc3)c2=O)ccc1O	-35.1% (active)	3.2% (active)	4.83% (active)	-16.7% (active)	-79.9% (active)	13.7% (inactive)	5.91% (active)	9.94% (active)	-13.9% (active)	-11.3% (active)
C[C@H]1[C@H](C)CC[C@]2(C(=O)OCCCC[P+](c3ccccc3)(c3ccccc3)c3ccccc3)CC[C@]3(C)C(=CC[C@@H]4[C@@]5(C)CC[C@H](OC(=O)C(Cl)Cl)C(C)(C)[C@@H]5CC[C@]43C)[C@H]12	-35.2% (active)	-57.4% (active)	-85.2% (active)	-68.8% (active)	-91.4% (active)	-31.8% (active)	-77.9% (active)	-78.8% (active)	-78.9% (active)	-82.7% (active)
COc1cc(C(C)c2ccc3c(ccn3C)c2)cc(OC)c1OC (stereo not given)	-15.3% (active)	6.54% (active)	68% (inactive)	28.1% (inactive)	53.1% (inactive)	31.4% (inactive)	15.5% (inactive)	-6.4% (active)	61% (inactive)	11.3% (inactive)
COc1ccc2c(c1)Oc1nc(N)c(C#N)c(N)c1C2Sc1ccc(SC)cc1 (stereo not given)	46.2% (inactive)	2.45% (active)	-22.5% (active)	10.5% (inactive)	-54.8% (active)	61.4% (inactive)	80.8% (inactive)	14.7% (inactive)	67.3% (inactive)	27.6% (inactive)
COc1cc(C(=O)Nc2cc(O)c(C/C=C(\C)CCC=C(C)C)c(O)c2)cc2c1O[C@]1(C)CC[C@@H](O)C(C)(C)[C@H]1C2	27% (inactive)	-31.5% (active)	-5.78% (active)	-36.5% (active)	-40.3% (active)	24.8% (inactive)	-36.2% (active)	-41.7% (active)	24% (inactive)	-0.604% (active)
C=C(C)[C@@H]1CCC=C2CC[C@]3(C)[C@H](CC[C@@H]4[C@@]5(C)CCCNC(C)(C)[C@@H]5CC[C@]43C)[C@H]21	18.6% (inactive)	-0.754% (active)	38% (inactive)	-6.11% (active)	47.6% (inactive)	93.1% (inactive)	72.5% (inactive)	84.8% (inactive)	83% (inactive)	34.6% (inactive)
Cc1nc2sc(C(=O)Nc3cccc4ccccc34)c(N)c2cc1C(C)O (stereo not given)	13.6% (inactive)	8.19% (active)	85.1% (inactive)	33.1% (inactive)	21.7% (inactive)	51.4% (inactive)	10.8% (inactive)	0.0649% (active)	64% (inactive)	15.4% (inactive)
Nc1c(C(=O)Nc2ccccc2)sc2nc3c(cc12)CN(C(=O)OCc1ccccc1)CC3	59.4% (inactive)	21.5% (inactive)	52.3% (inactive)	68.4% (inactive)	68.2% (inactive)	62.2% (inactive)	40.7% (inactive)	44.9% (inactive)	59.6% (inactive)	26.5% (inactive)
COc1cc(NC(=O)Nc2cnc(Nc3ccc(N4CCOCC4)cc3)nc2Oc2ccc(C(F)(F)F)cc2)cc(OC)c1	118% (inactive)	95.3% (inactive)	118% (inactive)	96.7% (inactive)	110% (inactive)	101% (inactive)	111% (inactive)	103% (inactive)	101% (inactive)	107% (inactive)
COCCOCCOCc1n(Cc2ccc3ccccc3c2)c2ccccc2[n+]1Cc1ccc2ccccc2c1	32.7% (inactive)	11% (inactive)	-18.1% (active)	-1.76% (active)	21.1% (inactive)	17.9% (inactive)	13.1% (inactive)	37.2% (inactive)	-13.1% (active)	6.95% (active)
O=C(Nc1ccc2ncnc(Nc3ccc(F)c(Cl)c3)c2c1)c1ccccc1	36.1% (inactive)	69.4% (inactive)	90.4% (inactive)	79.8% (inactive)	73.1% (inactive)	67.1% (inactive)	82% (inactive)	78.6% (inactive)	96.8% (inactive)	90.1% (inactive)
O=C(Nc1cccc(-c2cccc(F)c2)c1)C1CCN(Cc2cccc3cccnc23)CC1	72% (inactive)	-37.6% (active)	-50% (active)	37.8% (inactive)	68.6% (inactive)	56.8% (inactive)	56.1% (inactive)	69.5% (inactive)	-2.39% (active)	-54% (active)
O=C(Nc1cc(Nc2ncccc2-c2ncnc3nc[nH]c23)ccc1F)c1cc(C(F)(F)F)cc(C(F)(F)F)c1	20.9% (inactive)	-13.7% (active)	-58.4% (active)	-51.3% (active)	-63.4% (active)	21.8% (inactive)	-52.8% (active)	-56% (active)	-0.588% (active)	-41.7% (active)
O=C1C(Cl)=C(NCCCN(CCCNC2=C(Cl)C(=O)c3ccccc3C2=O)C2=C(Cl)C(=O)c3ccccc3C2=O)C(=O)c2ccccc21	-88% (active)	12.2% (inactive)	-28.4% (active)	38.5% (inactive)	85.3% (inactive)	74.7% (inactive)	91.4% (inactive)	88.3% (inactive)	52.6% (inactive)	11.7% (inactive)
COc1cc(C2=NN(c3ccccc3)C(c3cccc(Nc4ccnc5cc(C(F)(F)F)ccc45)c3)C2)cc(OC)c1OC (stereo not given)	93.6% (inactive)	68.2% (inactive)	92.1% (inactive)	85.9% (inactive)	73.7% (inactive)	74.3% (inactive)	64.8% (inactive)	100% (inactive)	97.3% (inactive)	92.9% (inactive)
Cc1cc(Cl)cc(CN(Cc2ccccc2)Cc2c(O)ccc3ccccc23)c1O	98.1% (inactive)	101% (inactive)	96.7% (inactive)	100% (inactive)	109% (inactive)	90.8% (inactive)	104% (inactive)	103% (inactive)	100% (inactive)	104% (inactive)
C=CCn1c(SCC(=O)Nc2ccc(C(=O)/C=C/c3ccc(Cl)cc3)cc2)nnc1-c1cc(OC)c(OC)c(OC)c1	100% (inactive)	83.8% (inactive)	115% (inactive)	80.5% (inactive)	90.8% (inactive)	87.8% (inactive)	94.3% (inactive)	96.4% (inactive)	95.8% (inactive)	93.9% (inactive)

From PubChem BioAssay (NCI)
